Here are results for 40 molecules from PubChem BioAssay (Tox21).

Each structure is given as a SMILES string. Calls of active or inactive are those of the source. Entries that show only a call come without a potency. Calls come from the whole dose curve; as a rule, active = well fitted activation curve with a large enough effect in the repeat runs; inconclusive = weak or mixed curves; inactive = flat fitted curve, though single readings scatter.

In this test the target is Androgen receptor (Homo sapiens) (UniProt P10275). The experiment in a line: qHTS assay to identify small molecule agonists of the androgen receptor (AR) signaling pathway using the MDA cell line (AID 743040; note: nearly all actives have a fitted effect of over 20% in size). Particulars: MDA-kb2 AR-luc cells, MMTV luciferase, 16 h; series mostly up to 70.3 µM. The source says: National Center for Advancing Translational Sciences [NCATS]
Sequence of Androgen receptor (Homo sapiens) (P10275 whole entry, looked up): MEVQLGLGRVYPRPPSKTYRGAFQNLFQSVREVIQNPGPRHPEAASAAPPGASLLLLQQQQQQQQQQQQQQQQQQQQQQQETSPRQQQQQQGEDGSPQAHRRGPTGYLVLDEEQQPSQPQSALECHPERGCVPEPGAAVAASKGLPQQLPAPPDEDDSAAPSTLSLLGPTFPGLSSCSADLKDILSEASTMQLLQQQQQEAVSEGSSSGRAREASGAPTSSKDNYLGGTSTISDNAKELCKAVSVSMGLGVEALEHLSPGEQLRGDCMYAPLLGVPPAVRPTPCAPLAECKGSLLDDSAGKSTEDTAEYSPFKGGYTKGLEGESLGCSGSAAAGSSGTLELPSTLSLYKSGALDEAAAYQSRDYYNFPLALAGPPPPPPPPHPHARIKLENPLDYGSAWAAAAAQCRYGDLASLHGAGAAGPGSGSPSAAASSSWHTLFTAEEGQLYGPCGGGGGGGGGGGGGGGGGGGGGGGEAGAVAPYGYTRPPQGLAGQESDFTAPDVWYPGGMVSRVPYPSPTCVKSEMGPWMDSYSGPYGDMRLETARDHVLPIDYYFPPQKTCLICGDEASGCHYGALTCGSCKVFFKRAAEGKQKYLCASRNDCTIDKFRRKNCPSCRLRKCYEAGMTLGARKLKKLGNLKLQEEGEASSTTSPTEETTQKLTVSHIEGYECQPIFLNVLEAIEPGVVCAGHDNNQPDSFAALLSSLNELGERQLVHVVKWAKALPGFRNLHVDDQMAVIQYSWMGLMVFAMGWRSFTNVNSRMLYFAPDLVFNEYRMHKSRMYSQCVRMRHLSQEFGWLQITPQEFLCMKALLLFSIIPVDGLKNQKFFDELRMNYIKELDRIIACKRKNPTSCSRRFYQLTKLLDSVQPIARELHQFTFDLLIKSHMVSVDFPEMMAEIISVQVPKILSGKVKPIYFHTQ
NIH Chemical Genomics Center [NCGC]
U.S. Environmental Protection Agency [EPA]
National Institutes of Environmental Health Sciences [NIEHS]
National Toxicology Program [NTP]
U.S. Food and Drug Administration [FDA]
Androgen receptor (AR), a nuclear hormone receptor, plays a critical role in AR-dependent prostate cancer and other androgen related diseases. Endocrine disrupting chemicals (EDCs) and their interactions with steroid hormone receptors like AR may cause disruption of normal endocrine function as well as interfere with metabolic homeostasis, reproduction, developmental and behavioral functions. To identify the compounds that activate AR signaling, MDA-kb2 AR-luc cell line (from ATCC, deposited by Wilson et al.) was used to screen the Tox21 10K compound library. MDA-kb2 AR-luc cell line is human breast carcinoma cell line that was stably transfected with a luciferase reporter gene under control of the MMTV promoter containing response elements for both androgen receptor (AR) and glucocorticoid receptor (GR).
Tox21 Assay Protocol Summary:
MDA-kb2 AR-luc cells were dispensed at 3,000 cells/5 uL/well of culture medium into white wall/solid-bottom 1536-well plates using a Multidrop Combi (ThermoFisher Scientific, Waltham, MA) dispenser. After the assay plates were incubated at 37C and 0% CO2 for 5 h, 23 nL of compounds dissolved in DMSO, positive controls or DMSO only was transferred to the assay plate by a Pintool station (Kalypsys, San Diego, CA). The plates were incubated at 37C and 0% CO2 for 16 h. Then 4 uL of ONE-Glo reagent (Promega, Madison, WI) was added to each plate using a Bioraptr Flying Reagent Dispenser (FRD) workstation (Beckman Coulter, Indianapolis, IN, USA) and luminescence was quantified on a ViewLux (PerkinElmer, Shelton, CT) plate reader after 30 min incubation at room temperature.
`COC(=O)N(C(=O)N1CO[C@@]2(C(=O)OC)Cc3cc(Cl)ccc3C2=N1)c1ccc(OC(F)(F)F)cc1`: the Potency result was “inactive”.
With `CC(C)(O)c1cnn2c(-c3ccc(F)c(-c4c(F)cccc4C#N)c3)cnc2n1`, the Potency result was “inactive”.
Then `COc1cccc(C(=O)CCN[C@@H](C)[C@H](O)c2ccccc2)c1`, with “inactive”; and `Oc1cc(Cl)c(Cl)c(Cl)c1`, with “inactive”; and `C[C@@H]1CC[C@@]2(OC1)O[C@H]1[C@@H](O)[C@H]3[C@@H]4CC[C@H]5C[C@@H](O[C@@H]6O[C@H](CO)[C@H](O[C@@H]7O[C@H](CO)[C@@H](O)[C@H](O[C@@H]8OC[C@@H](O)[C@H](O)[C@H]8O)[C@H]7O[C@@H]7O[C@H](CO)[C@@H](O)[C@H](O[C@@H]8O[C@H](CO)[C@@H](O)[C@H](O)[C@H]8O)[C@H]7O)[C@H](O)[C@H]6O)[C@H](O)C[C@]5(C)[C@H]4CC[C@]3(C)[C@H]1[C@@H]2C`, with “inactive”.
For the molecule `[CH3][Hg][Cl]`, the Potency result is “inactive”.
Then `ClC1=C(Cl)C2(Cl)C3C(Cl)C(Cl)CC3C1(Cl)C2(Cl)Cl` (stereo not given), with “inactive”.
`COP(=O)(OC)SCn1c(=O)oc2cc(Cl)cnc21`: the Potency entry was “inactive”.
The value for `CCOC(=O)C1(c2ccccc2)CCN(CCC(C#N)(c2ccccc2)c2ccccc2)CC1` was “inactive”; that for `CN(C)CCc1c[nH]c2ccc(O)cc12` was “inactive”; that for `CCCCCCCCCCCCCCCCCCn1cc[n+](C)c1` was “inactive”.
The value for `CC[C@H]1C[C@@H]2C[C@H]3c4[nH]c5ccc(OC)cc5c4CCN(C2)[C@@H]13` was “inactive”; that for `CCOC(=O)CC(=O)CCl` was “inactive”; that for `O=C(NC(=O)c1c(F)cccc1F)Nc1cc(Cl)c(OC(F)(F)C(F)F)c(Cl)c1` was “inactive”.
On to `CC(=O)C(Cl)(Cl)Cl`, for which the Potency entry was “inactive”.
The value for `CC1(C)CN=C(NN=C(/C=C/c2ccc(C(F)(F)F)cc2)/C=C/c2ccc(C(F)(F)F)cc2)NC1` was “inactive”; that for `CC(C)N1C(=O)N(c2ccccc2)CSC1=NC(C)(C)C` was “inactive”.
Take `CCOP(=O)(NC(C)C)Oc1ccc(SC)c(C)c1` (stereo not given): the Potency result was “inactive”.
The value for `Cc1cc(C(C)(C)c2cc(C)c(O)c(C)c2)cc(C)c1O` was “inactive”; that for `CCOc1cc(C(C)(C)C)ccc1C1COC(c2c(F)cccc2F)=N1` (stereo not given) was “inactive”; that for `CCCCOCN(C(=O)CCl)c1c(CC)cccc1CC` was “inactive”.
Regarding `CCCSP(=O)(OCC)SCCC`, the Potency result is “inactive”.
With `Oc1c(Br)c(Br)c(Br)c(Br)c1Br`, the Potency result was “inactive”.
The value for `O=c1oc2ccccc2c(O)c1Cc1c(O)c2ccccc2oc1=O` was “inactive”.
The value for `C[C@@H]1O[C@@H](O[C@H]2C[C@@H](O)[C@]3(CO)[C@H]4[C@H](O)C[C@]5(C)[C@@H](C6=CC(=O)OC6)CC[C@]5(O)[C@@H]4CC[C@]3(O)C2)[C@H](O)[C@H](O)[C@H]1O` was “inactive”; that for `COc1ccc(/C(=C/C(=O)N2CCOCC2)c2ccc(Cl)cc2)cc1OC` was “inactive”; that for `Cc1cc(N=Nc2ccccc2C)ccc1N` was “inactive”.
As for `CNC(C)Cc1ccc2c(c1)OCO2` (stereo not given), the Potency result was “inactive”.
The value for `O=C1c2ccccc2C(=O)C1C(=O)C(c1ccccc1)c1ccc(Cl)cc1` (stereo not given) was “inactive”; that for `N#CSCSC#N` was “inactive”; that for `O=[N+]([O-])c1cc([N+](=O)[O-])c2ccccc2c1` was “inactive”.
The value for `N#CCCSCCC#N` was “inactive”.
As for `Oc1c(Cl)c(Cl)cc(Cl)c1Cl`, the Potency entry is “inactive”.
As for `O=[N+]([O-])c1ccc2ccc3cccc4ccc1c2c34`, the Potency result was “inactive”.
The value for `C=CC(=O)OCC(COC(=O)C=C)(COC(=O)C=C)COC(=O)C=C` was “inactive”; that for `Cc1ccc(OP(=O)(Oc2ccccc2)Oc2ccccc2)cc1` was “inactive”.
`COP(=S)(OC)Oc1cc(Cl)c(Br)cc1Cl`: the Potency result was “inactive”.
Regarding `CC(C)(C)OO`, the Potency entry was “inactive”.
With `O=C(CCl)Nc1ccccc1`, the Potency result was “inactive”.
Consider `CCN(CC)c1c([N+](=O)[O-])cc(C(F)(F)F)c(N)c1[N+](=O)[O-]`, for which the Potency result was “inactive”.
